In all, about 16,000 compounds went through this assay and about 2,600 (16%) were called active. About 20% were inconclusive and are not listed. Calls come from the whole dose curve; as a rule, active = well fitted curve in the direction sought with a large enough effect; inconclusive = small, poorly fitted or top-dose-only effect, or effect the other way; inactive = no such curve, though single readings can be large or run the other way. A selection follows.
Biological target: Cytochrome P450 2D6 (Homo sapiens) (UniProt P10635)
Sequence (P10635 whole entry, looked up): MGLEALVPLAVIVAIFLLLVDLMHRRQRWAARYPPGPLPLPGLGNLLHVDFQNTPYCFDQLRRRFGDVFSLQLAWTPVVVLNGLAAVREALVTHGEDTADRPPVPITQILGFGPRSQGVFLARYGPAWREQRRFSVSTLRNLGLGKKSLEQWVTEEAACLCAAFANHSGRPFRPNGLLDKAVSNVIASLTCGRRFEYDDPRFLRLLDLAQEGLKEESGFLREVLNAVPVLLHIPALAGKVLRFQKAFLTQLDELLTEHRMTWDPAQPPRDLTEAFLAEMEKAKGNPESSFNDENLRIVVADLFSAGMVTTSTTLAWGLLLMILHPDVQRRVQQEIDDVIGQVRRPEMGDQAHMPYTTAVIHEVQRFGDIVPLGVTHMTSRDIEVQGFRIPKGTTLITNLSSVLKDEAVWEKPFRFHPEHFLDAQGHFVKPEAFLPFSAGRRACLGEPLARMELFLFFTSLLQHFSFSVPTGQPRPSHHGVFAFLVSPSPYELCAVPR
Assay: Cytochrome panel assay with activity outcomes
Conditions: recombinant CYP, pro-luciferin dealkylation, luminescence, p450-cyp2d6; series mostly up to 57.1 µM; activity, negative = inhibition: at the top concentration
% is set by controls: 0 for no effect and ±100 for the full control effect.

Compound | activity, negative = inhibition | AC50
O=C(Nc1cccn(Cc2c(Cl)cccc2Cl)c1=O)c1ccc(Cl)cc1Cl | 12% (inactive) | 
Cc1n[nH]c(=O)n1-c1cccc(C(F)(F)F)c1 | 3.26% (inactive) | 
O=C(O)C1C2C=CC(C2)C1C(=O)N1CCN(C/C=C/c2ccccc2)CC1 (stereo unspecified) | -10.1% (inactive) | 
O=C(NNc1nc2ccccc2s1)c1ccccc1F | -25.1% (inactive) | 
O=C(NCCCN1CCC(Cc2ccccc2)CC1)C1CCN(S(=O)(=O)N2CCOCC2)CC1 |  | 12.6 µM (active)
Cc1cnn(CCC(=O)NNC(=S)Nc2ccc(F)cc2)c1 | 3.17% (inactive) | 
CCNc1ncc2nc(C)c(=O)n(C3CC3)c2n1 | -2.63% (inactive) | 
COc1ccc([N+](=O)[O-])cc1COc1ccc2c(-c3ccccc3)cc(=O)oc2c1 | -23.6% (inactive) | 
CN(C)CCO[C@](C)(c1ccccc1)c1ccccn1 | -17.4% [at 25.6 µM] (inactive) | 
CCn1c(CCNC(=O)c2ccc(Cl)cc2Cl)n[nH]c1=S | -18.4% (inactive) | 
CCOC(=O)C1CCCN(S(=O)(=O)c2ccccc2)C1 (stereo unspecified) | -11.5% (inactive) | 
Cc1ccc2c(c1)nnn2C1CCN(CC(=O)N2c3ccccc3CC2C)CC1 (stereo unspecified) |  | 25.1 µM (active)
Cc1cccc(OC(=O)CN2C(=O)C3C4CCC(C4)C3C2=O)c1C (stereo unspecified) | 7.11% (inactive) | 
Cc1cc[n+](CC(=O)Nc2cc(C(F)(F)F)ccc2Cl)cc1 |  | 0.224 µM (active)
CCOc1ccc(OCCOc2ncnc3ccccc23)cc1 | -9.19% (inactive) | 
CCNc1ncc2nc(CCc3ccccc3)c(=O)n(CCC#N)c2n1 |  | 0.158 µM (active)
NC([N-]/N=C/c1ccccn1)=[S]=[Fe].O=S(=O)(O)O | 8.09% [at 11.4 µM] (inactive) | 
Cn1nnnc1SCc1ccc(C(=O)Nc2ccc(Br)cc2)cc1 | -9.28% (inactive) | 
CC(C)(C)N(NC(=O)Nc1ccccc1)C(=O)c1ccccc1Cl | 16.3% (inactive) | 
COCCn1c(=O)c(-c2cc(F)cc(F)c2)nc2cnc(N(C)C)nc21 | 11.4% (inactive) | 
COc1ccc(N2CCN(C(=S)Nc3cc(C)cc(C)c3)CC2)cc1 | -6.18% (inactive) | 

Compound | activity, negative = inhibition | AC50
O=C(CN1C(=O)c2cccc3cccc(c23)C1=O)N1CCCCCC1 | -21.8% (inactive) | 
CC(=O)Nc1ccc(Sc2ncccc2C(=O)Nc2ccc(F)cc2)cn1 | 2.14% (inactive) | 
CC(CC(=O)O)CC(=O)Nc1ccc(S(N)(=O)=O)cc1 (stereo unspecified) | 5.56% (inactive) | 
O=C(O)Cc1nn(Cc2ccc(Br)cc2F)c(=O)c2ccccc12 | 1.91% (inactive) | 
CN(C)Cc1ccccc1-c1nccc(NCc2cccs2)n1 |  | 1.58 µM (active)
O=C1/C(=C\c2ccc(Br)o2)SC(=Nc2ccccc2)N1c1ccccc1 | -10% (inactive) | 
CCCN1C(=O)C2(/C(=C(\O)c3ccc4c(c3)OCCO4)C(=O)C(=O)N2CCCOC)c2ccccc21 (stereo unspecified) | 16.7% (inactive) | 
CCC(=O)N1CCn2c1nc1ccccc12 | 3.08% (inactive) | 
CCOC(=O)c1ccc(NC(=O)C2CCCO2)cc1 (stereo unspecified) | 4.57% (inactive) | 
CCCS(=O)(=O)N1CCCC(C(=O)NCCCN2CCN(c3ccccc3F)CC2)C1 (stereo unspecified) |  | 10 µM (active)
Cc1c(-n2cc(C(=O)c3cc(Cl)ccc3O)cc(C#N)c2=O)c(=O)n(-c2ccccc2)n1C | -19.1% (inactive) | 
CNC(=O)/C=C1\NC(C)(C)Cc2c1ccc1ccccc21 |  | 14.1 µM (active)
COc1ccc(CCNC(=O)CCCCCN2C(=O)c3ccccc3C2=O)cc1 |  | 5.01 µM (active)
Cn1cc(-c2nc3cncnc3n(C3CC3)c2=O)c2ccccc21 | 1.12% (inactive) | 
Cn1c(=O)[nH]c(=O)c2c1nc(CN1CCOCC1)n2CCCO | 8.01% (inactive) | 
N[C@@H](Cc1c[nH]c2ccc([N+](=O)[O-])cc12)C(=O)O | 4.93% [at 11.4 µM] (inactive) | 
CN1CCN([C@@H]2Cc3ccccc3Sc3ccc(Cl)cc32)CC1 |  | 0.398 µM (active)
O=C(Cn1nnc2ccccc21)N/N=C\C=C\c1ccccc1 | 4.01% (inactive) | 
CCSC1=C(C#N)C2(CCCCC2)C(C#N)=C(N)N1 |  | 15.8 µM (active)
Cc1ccc(C(=O)N/N=C\c2cccn2C)cn1 | 23.5% (inactive) | 
c1ccc(-c2nc(-c3cccs3)[nH]c2-c2ccccc2)cc1 | -25.3% (inactive) | 

Compound | activity, negative = inhibition | AC50
CC(C)OC(=O)c1cccc(C(=O)Oc2ccc(Br)cc2)n1 | 17.4% (inactive) | 
Cc1cc(C)n(C(=O)CCCCCCCCC(=O)n2nc(C)cc2C)n1 | -12.3% (inactive) | 
CC(C)=CCC/C(C)=C/CO/N=C1/[C@H]2O[C@@H]2[C@@H](O)[C@H]2[C@H]1CCn1c(=O)n(Cc3cc4c(cc3Cl)OCO4)c(=O)n12 | -10.5% [at 11.4 µM] (inactive) | 
COC(=O)c1sccc1NC(=O)c1cc(-c2ccc(C)cc2)nc2ccccc12 | -8.26% (inactive) | 
Cc1ccc(NC(=O)N/C=C/c2ccco2)cc1C | -29.6% (inactive) | 
COc1ccc(NC(=O)C2CC(=O)NC3=C2C(=O)CC(C)(C)C3)cc1 (stereo unspecified) | 8.12% (inactive) | 
Cc1ccc(S(=O)(=O)NC(=O)CSc2nc3ccccc3s2)cc1 | -17.9% (inactive) | 
O=C1OC(OC2CCCCC2)(c2ccccc2)c2ccccc21 (stereo unspecified) | 0.0819% (inactive) | 
O=c1c(-c2cccs2)nc2cncnc2n1-c1ccccc1 | -5.51% (inactive) | 
CC1=NN(c2ccccc2)C(=O)[C@@H]1N=Nc1ccc(S(N)(=O)=O)cc1 | 8.14% [at 11.4 µM] (inactive) | 
CCCn1c(CC)nc([N+](=O)[O-])c1S(=O)(=O)c1ccccc1 | -12% (inactive) | 
COc1cccc(-c2nccc(NCc3cccc(C)c3)n2)c1 |  | 10 µM (active)
O=C(Nc1ccccc1)N1CCSc2cc(Cl)ccc21 | -11.2% (inactive) | 
CC(N)=O | -3.9% (inactive) | 
COc1ccc2[nH]cc(CCNc3cc(-c4ccccc4OC)ncn3)c2c1 |  | 12.6 µM (active)
O=C1c2ccccc2C(=O)N1CCCCN(C(=O)c1cccc([N+](=O)[O-])c1)c1ccc(Cl)cc1 | -20.7% (inactive) | 
O=C(c1ccncc1)N1CCC2(CCCN(Cc3ccncc3)C2)CC1 |  | 6.31 µM (active)
COCCn1c(=O)c(-c2ccc(OC)cc2)nc2cnc(N3CCOCC3)nc21 | 8.27% (inactive) | 
COc1cccc(OC)c1C(=O)Nc1cc(C)on1 | -25.9% (inactive) | 

From PubChem BioAssay AID1851 (National Center for Advancing Translational Sciences (NCATS), 2009)
